Experimental data as given in PubChem BioAssay (EPA / NIEHS).
Several values for one entry are separate records, joined by “and”; a condition that tells them apart may be missing. Identical values can stand only once. Results filed as inconclusive are left out. Some compounds were tested as several samples or in several runs, with calls that do not always agree. Activity calls are given as the source filed them. Rule for the calls: active = hit-call score of the fitted dose curve at least 0.9, where 1 is the maximum; inconclusive = response in the unintended direction; inactive = score below 0.9.

Key:
[1] = ATG_XTT_Cytotoxicity: Cytotoxicity Assessment in the Attagene TRANS-FACTORIAL HepG2 Assay (AID 2283584)
Method in brief: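 Transfect HepG2 with GAL4-UAS reporter units, dose compound, incubate 24 h, then measure viable cell number by XTT. Fit concentration response against DMSO baseline.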

[2] = TOX21_p53_BLA_p2_viability: Viability Assessment in the Tox21 HCT-116 p53 Agonism Beta-lactamase Assay, Phase 2 (AID 2283591);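 note: compound exposure lasted 16 h at 37 °C; actives lower the ATP signal meaning cytotoxicity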
Method in brief: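 HCT116 p53-bla cells, 4000/well, dosed after 5 h plating (217-fold dilution of DMSO stocks) and incubated 16 h at 37C. Viability taken as cellular ATP by CellTiter-Glo luminescence after 30 min RT; signal loss marks cytotoxicity.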

[3] = target: Cellular tumor antigen p53 (Homo sapiens) (UniProt P04637); test: TOX21_p53_BLA_p2_ratio: Tox21 HCT-116 p53 Agonism Beta-lactamase Assay, Ratio, Phase 2 (AID 2283592)
Method in brief: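 Cleaved-to-uncleaved substrate ratio (460 vs 530 nm) measured in HCT116 cells with an inducible beta-lactamase reporter linked to p53 activity. Compounds incubated 16 h at 37C before 2 h room-temperature CCF4-AM loading.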

[4] = TOX21_p53_BLA_p3_viability: Viability Assessment in the Tox21 HCT-116 p53 Agonism Beta-lactamase Assay, Phase 3 (AID 2283593);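 note: cells exposed to compound for 16 h before reading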
Method in brief: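 HCT116 cells, 4000/well, dosed 5 h after plating by pin transfer (217-fold dilution from DMSO stock) and incubated 16 h at 37C, 5% CO2. Viability read as ATP luminescence with CellTiter-Glo after 30 min at room temperature.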

[5] = TOX21_p53_BLA_p4_viability: Viability Assessment in the Tox21 HCT-116 p53 Agonism Beta-lactamase Assay, Phase 4 (AID 2283597);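 note: hits lower the luminescence signal meaning cytotoxicity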
Method in brief: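 Viability is taken as cellular ATP: after 16 h compound exposure of HCT116 cells and a 2 h room-temperature CCF4-AM substrate step, CellTiter-Glo reagent is added and luminescence is measured 30 min later.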

[6] = TOX21_p53_BLA_p5_viability: Viability Assessment in the Tox21 HCT-116 p53 Agonism Beta-lactamase Assay, Phase 5 (AID 2283600)
Method in brief: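 Viability is taken from cellular ATP content, measured by luciferase luminescence in the same wells after the beta-lactamase ratio read. Cells are seeded at 4000 per well and exposed to DMSO-dissolved compounds, diluted 217-fold, for 16 h.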

[7] = target: Cellular tumor antigen p53 (Homo sapiens) (UniProt P04637); test: TOX21_p53_BLA_p4_ratio: Tox21 HCT-116 p53 Agonism Beta-lactamase Assay, Ratio, Phase 4 (AID 2283601)
Method in brief: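 HCT-116 p53 beta-lactamase reporter cells (4000/well) preincubated 5 h, then compound (217-fold dilution of DMSO stock) for 16 h at 37C. CCF4-AM substrate added 2 h at room temperature; 460/530 nm emission ratio fitted upward versus DMSO.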

[8] = target: Cellular tumor antigen p53 (Homo sapiens) (UniProt P04637); test: TOX21_p53_BLA_p3_ratio: Tox21 HCT-116 p53 Agonism Beta-lactamase Assay, Ratio, Phase 3 (AID 2283596)
Method in brief: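 Cells were seeded at 4000/well, rested 5 h at 37C, then dosed with DMSO compound solutions (217-fold dilution) for 16 h. CCF4-AM substrate was loaded for 2 h at room temperature, and the 460/530 nm emission ratio was fitted for gain of signal versus DMSO.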

[9] = target: Cellular tumor antigen p53 (Homo sapiens) (UniProt P04637); test: TOX21_p53_BLA_p5_ratio: Tox21 HCT-116 p53 Agonism Beta-lactamase Assay, Ratio, Phase 5 (AID 2283599)
Method in brief: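 HCT-116 p53-bla cells (4000/well) plated 5 h, dosed with compound (217-fold DMSO dilution) for 16 h at 37 C; CCF4-AM substrate 2 h at room temperature. Activity is the 460/530 nm emission ratio (405 nm excitation), fitted in gain-of-signal direction versus DMSO.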

Measured: AC50

Cellular tumor antigen p53 (Homo sapiens), sequence (P04637 whole entry, looked up): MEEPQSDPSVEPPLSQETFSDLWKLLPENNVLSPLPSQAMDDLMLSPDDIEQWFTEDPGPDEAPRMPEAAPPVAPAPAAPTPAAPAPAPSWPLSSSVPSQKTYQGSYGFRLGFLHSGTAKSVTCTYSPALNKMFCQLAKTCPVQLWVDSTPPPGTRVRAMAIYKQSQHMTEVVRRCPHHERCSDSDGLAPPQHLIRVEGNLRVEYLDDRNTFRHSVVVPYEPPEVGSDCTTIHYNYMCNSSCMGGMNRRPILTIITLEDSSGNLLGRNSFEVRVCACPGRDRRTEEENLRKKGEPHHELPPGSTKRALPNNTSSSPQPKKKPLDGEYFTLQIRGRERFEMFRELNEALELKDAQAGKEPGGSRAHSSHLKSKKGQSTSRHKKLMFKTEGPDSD

CC(=O)C(C)=O
inactive: [1] | [2] | [3] | [4] | [5] | [6] | [7]

CC(=O)OCC=Cc1ccccc1
inactive: [1] | [2] | [3] | [4] | [8] | [5] | [7]

COC(=O)Cc1cccc2ccccc12
inactive: [1] | [2] | [3] | [4] | [8] | [5] | [9] | [6] | [7]

CNC[C@H](O)c1cccc(O)c1
inactive: [1] | [2] | [3] | [4] | [8] | [5] | [9] | [6] | [7]

CN(C)C(=N)N=C(N)N
inactive: [1] | [2] | [3] | [4] | [8] | [5] | [9] | [6] | [7]

Clc1nc(C(Cl)(Cl)Cl)c(Cl)c(Cl)c1Cl
inactive: [1] | [2] | [3] | [4] | [8] | [5] | [9] | [6] | [7]

CC1(C)CCC(C)(C)c2cc(C(=O)Nc3ccc(C(=O)O)cc3)ccc21
inactive: [1]
active: [2] 28.1 µM | [3] 61.2 µM | [4] 46.1 µM | [5] 32.5 µM | [9] 46.2 µM | [6] 39.5 µM | [7] 46.9 µM

O=C(O)Cc1cccc2ccccc12
inactive: [1] | [2] | [3] | [4] | [5] | [9] | [6] | [7]

CN(C)CCOCCN(C)C
inactive: [1] | [2] | [3] | [4] | [8] | [5] | [9] | [6] | [7]

CNCCCC12CCC(c3ccccc31)c1ccccc12
active: [3] 85.8 µM | [4] 70.4 µM | [5] 62.7 µM and 36.6 µM | [9] 90.1 µM | [6] 70.2 µM | [7] 87 µM
inactive: [1] | [3] | [4] | [9] | [6] | [7]

O=[N+]([O-])c1ccc(Nc2ccc(Nc3ccccc3)c(S(=O)(=O)O)c2)c([N+](=O)[O-])c1
inactive: [1] | [2] | [5] | [6]

C=CC(=O)OCC(O)COc1ccccc1 (configuration not stated)
active: [2] 45.5 µM | [4] 75.6 µM | [5] 48.2 µM | [7] 37.6 µM
inactive: [1] | [9] | [6]

CC1(C)[C@@H]2CC[C@@]1(C)[C@H](O)C2
inactive: [1] | [3] | [4] | [8]

CC1CCC2CC1C2(C)C (configuration not stated)
inactive: [1] | [2] | [3] | [8] | [9] | [6]

FC1(F)C(F)(F)C(F)(F)C2(F)C(F)(C1(F)F)C(F)(F)C(F)(F)C1(F)C(F)(F)C(F)(F)C(F)(F)C(F)(F)C12F (configuration not stated)
inactive: [1] | [2] | [3] | [9] | [6] | [7]

CCCCCC=CCC(=O)OC
inactive: [1] | [2] | [4] | [8] | [6]

CC(=O)[O][Al][O]C(C)=O
inactive: [1] | [2] | [5] | [6]

CCCCCCCCCCN
inactive: [1] | [3] | [4] | [8] | [5] | [9] | [6] | [7]

O=Cc1ccc(F)cc1
inactive: [1] | [2] | [3] | [5] | [6] | [7]

OCCN1CCNCC1
active: [4] 82.8 µM
inactive: [1] | [3] | [8] | [5] | [9] | [6] | [7]

CCCc1c(OCCCOc2ccc(OCC(=O)O)cc2)ccc(C(C)=O)c1O
active: [3] 63.8 µM | [5] 46.1 µM | [9] 66.6 µM | [6] 65.8 µM | [7] 69.2 µM
inactive: [1] | [4] | [8]

CCCC1CCC(=O)O1 (configuration not stated)
inactive: [1] | [2] | [3] | [8] | [5] | [7]

CC(=O)C(=O)O
inactive: [1] | [3] | [4] | [8] | [5] | [9] | [6] | [7]

O=c1[nH]c(=O)n([C@H]2CCCO2)cc1F
inactive: [1] | [3] | [4] | [8] | [5] | [9] | [6] | [7]

CC(=O)OCCC(C)CC(C)(C)C (configuration not stated)
inactive: [1] | [3] | [4] | [8] | [5] | [9] | [6] | [7]

C=CC(=O)OCCOCCOCC
inactive: [1] | [2] | [3] | [8] | [9] | [6] | [7]

CC(C)CCCCCCCOC(=O)c1ccc(C(=O)OCCCCCCCC(C)C)c(C(=O)OCCCCCCCC(C)C)c1
inactive: [1] | [2] | [9] | [7]

C=C(C)C(=O)O
inactive: [1] | [2] | [4] | [8] | [5] | [9] | [6] | [7]
